Active and inactive are the calls of the source.
Columns and labels:
[1] = test system: Human papillomavirus type 1a protein E7 (residues 44-93); assay: HPV1a E7 fragment binders on microarrays, primary screen, biochemical, small-molecule microarray, residues 44-93, 635 nm fluorescence (AID 1108); details: small-molecule microarray binding, fluorescence 635 nm; higher = more signal;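 further: E7 fragment applied at 1 µg/mL in TBST for 1 h at 4 C; score combines spot fluorescence with its signal to noise ratio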
[2] = modulators of HCV replicon luciferase signal, primary screen, HCV replication inhibitor project, Huh7 cells, luciferase reporter (AID 1109); details: 48 h, higher = more signal;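 further: huh7 hepatoma cells harbouring a luciferase neomycin HCV replicon reporter; luciferase luminescence as measure of HCV replicon replication; test concentration not given here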
[3] = molecular target: Left-right determination factor 2 (Homo sapiens) (UniProt O00292); assay: LEFTY2 binders on small-molecule microarrays, primary screen, biochemical, small-molecule microarray, 635 nm fluorescence scan (AID 1110); details: LEFTY2 binding, higher = more signal
[4] = molecular target: Calmodulin-1 (Homo sapiens) (UniProt P0DP23); assay: CALM1 binders on microarrays, EGTA buffer, profiling panel, biochemical, small-molecule microarray, Cy5-labelled CALM1 (AID 1111); details: Cy5-CALM1 binding fluorescence, higher = more signal;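 further: labelled calmodulin applied in Tris saline Tween buffer holding calcium plus EGTA and DTT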
[5] = molecular target: Calmodulin-1 (Homo sapiens) (UniProt P0DP23); assay: calcium-bound CALM1 binders on microarrays, profiling panel, artefact control for SMM control-protein annotation, biochemical, small-molecule microarray, Cy5-labelled CALM1, plus calcium (AID 1112); details: Cy5-CALM1 binding fluorescence, higher = more signal;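 further: score merges spot fluorescence with signal to noise from triplicate slides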
[6] = small-molecule microarray binders of probe aWnt5a, primary screen, biochemical, biotinylated probe, 635/667 nm fluorescence (AID 1113); details: higher = more signal;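 further: score merges 667 nm fluorescence intensity with signal-to-noise per printed feature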
[7] = small-molecule microarray binders of probe aShh, primary screen, biochemical, biotinylated probe, 635/667 nm fluorescence (AID 1114); details: higher = more signal;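 further: probe is biotin-labelled aShh protein from a stem cell growth factor screen; measures binding of labelled protein to compounds printed on the slide; score merges feature fluorescence at 667 nm with signal-to-noise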
[8] = small-molecule microarray binders of probe aNog, primary screen, biochemical, biotinylated probe, 635/667 nm fluorescence (AID 1115); details: higher = more signal;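 further: probe is biotinylated aNog protein used at 0.15 µg/mL for 1 h at 4 C; z-score combines 667 nm fluorescence of each spot with its signal to noise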
[9] = molecular target: Torsin-1A-interacting protein 1 (Homo sapiens) (UniProt Q5JTV8); assay: LAP1 binders from COS7 cell lysate, primary screen, small-molecule microarray, 635/667 nm fluorescence (AID 1116); details: COS7-hLAP1 lysate binding, 635 nm fluorescence, higher = more signal
[10] = molecular target: Alpha-bungarotoxin (Bungarus multicinctus) (UniProt P60615); assay: alpha-bungarotoxin binders on microarray, profiling panel, artefact control for SMM control protein annotation, biochemical, small-molecule microarray, Alexa647 label, 635/667 nm fluorescence (AID 1117); details: alpha-BTX-A647 binding fluorescence, higher = more signal
[11] = molecular target: Albumin (Bos taurus) (UniProt P02769); assay: bovine serum albumin binders on microarray, profiling panel, artefact control for SMM control protein annotation, biochemical, small-molecule microarray, Alexa647 label, 635/667 nm fluorescence (AID 1118); details: BSA-A647 binding, fluorescence 635 nm, higher = more signal;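 further: score merges 667 nm emission intensity and signal-to-noise per printed compound spot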
[12] = small-molecule microarray binders of probe aXIP, primary screen, biochemical, NeuroSMM set, 635/667 nm fluorescence (AID 1119); details: higher = more signal, called active from +8 up or from −8 down;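 further: probe is the protein aXip251-270 applied at 1 µg/mL to compound-printed slides; binding of probe to printed compounds measured as 667 nm fluorescence plus signal to noise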
[13] = small-molecule binders of probe aNOTCH3, primary screen, biochemical, small-molecule microarray, 635/667 nm fluorescence (AID 1120); details: higher = more signal;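 further: probe is a biotin-tagged antibody raised against NOTCH3 rather than NOTCH3 protein; score merges spot fluorescence near 667 nm with spot signal to noise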
[14] = small-molecule binders of probe aNOTCH2, primary screen, biochemical, small-molecule microarray, 635/667 nm fluorescence (AID 1121); details: higher = more signal;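 further: score merges feature fluorescence read at 667 nm with its signal to noise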
[15] = molecular target: Carbonic anhydrase 2 (Homo sapiens) (UniProt P00918); assay: CAII small-molecule binders, profiling panel, biochemical, small-molecule microarray, Alexa647-labelled CAII (AID 1122); details: CAII-A647 binding fluorescence, higher = more signal
[16] = COS7 lysate on small-molecule microarray, probe aHis, 635 nm (AID 1123); details: COS7 cell lysate, fluorescence, higher = more signal;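 further: z-score combines 667nm fluorescence intensity with signal-to-noise per printed compound spot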
[17] = compound binding in COS7 lysate, probe aLAP1, primary screen, cell lysate, small-molecule microarray (AID 1124); details: probe aLAP1, fluorescence, higher = more signal;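 further: lysate comes from COS7 cells expressing LAP1 and is applied at 0.3 µg/mL; score merges spot fluorescence near 667 nm with signal-to-noise over triplicate slides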
[18] = test system: Sam68 (KHDRBS1); assay: Sam68 small-molecule binders, primary screen, biochemical, small-molecule microarray, 635 nm fluorescence (AID 1125); details: small-molecule microarray binding, higher = more signal;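 further: score merges 667 nm channel intensity with signal to noise over triplicate slides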
[19] = test system: Chordin-like protein 2 (CHRDL2); assay: CHRDL2 small-molecule binders, primary screen, biochemical, small-molecule microarray, 635 nm fluorescence (AID 1126); details: small-molecule microarray binding, fluorescence 635 nm; higher = more signal;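 further: printed compound slides probed with Chrdl2 protein at 4 µg/mL for 1 h at 4 C; score merges 667 nm emission intensity with signal to noise over three replicate slides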
[20] = molecular target: Concanavalin-A (Canavalia ensiformis) (UniProt P02866); assay: ConA small-molecule binders, primary screen, artefact control for SMM control protein annotation, biochemical, small-molecule microarray, Alexa647 label, 635 nm (AID 1127); details: ConA-A647 binding fluorescence, higher = more signal;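 further: z combines 667 nm emission intensity with signal-to-noise across three replicate slides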
Sequence of Concanavalin-A (Canavalia ensiformis) (P02866 whole entry, looked up): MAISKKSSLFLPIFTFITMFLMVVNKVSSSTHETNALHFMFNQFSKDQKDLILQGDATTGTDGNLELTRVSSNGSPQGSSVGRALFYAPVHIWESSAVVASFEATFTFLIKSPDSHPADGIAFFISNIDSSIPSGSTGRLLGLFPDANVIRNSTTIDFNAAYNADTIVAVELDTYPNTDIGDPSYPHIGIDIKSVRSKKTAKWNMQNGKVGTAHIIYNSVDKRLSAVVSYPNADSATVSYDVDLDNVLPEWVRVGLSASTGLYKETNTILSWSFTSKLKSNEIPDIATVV

Sequence of Left-right determination factor 2 (Homo sapiens) (O00292 whole entry, looked up): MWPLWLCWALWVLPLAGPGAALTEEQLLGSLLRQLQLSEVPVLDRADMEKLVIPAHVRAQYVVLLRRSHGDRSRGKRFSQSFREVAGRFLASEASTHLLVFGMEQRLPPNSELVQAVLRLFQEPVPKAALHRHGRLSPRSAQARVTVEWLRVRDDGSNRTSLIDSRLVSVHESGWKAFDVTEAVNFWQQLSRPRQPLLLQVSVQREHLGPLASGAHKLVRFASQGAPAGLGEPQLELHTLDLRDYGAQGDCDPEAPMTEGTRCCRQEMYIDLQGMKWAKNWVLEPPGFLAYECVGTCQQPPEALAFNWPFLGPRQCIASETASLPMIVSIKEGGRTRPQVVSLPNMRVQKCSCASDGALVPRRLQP
Sequence of Alpha-bungarotoxin (Bungarus multicinctus) (P60615 whole entry, looked up): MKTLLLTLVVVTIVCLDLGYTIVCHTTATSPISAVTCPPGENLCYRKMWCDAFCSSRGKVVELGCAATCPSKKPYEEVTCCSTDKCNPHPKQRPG
Sequence of Albumin (Bos taurus) (P02769 whole entry, looked up): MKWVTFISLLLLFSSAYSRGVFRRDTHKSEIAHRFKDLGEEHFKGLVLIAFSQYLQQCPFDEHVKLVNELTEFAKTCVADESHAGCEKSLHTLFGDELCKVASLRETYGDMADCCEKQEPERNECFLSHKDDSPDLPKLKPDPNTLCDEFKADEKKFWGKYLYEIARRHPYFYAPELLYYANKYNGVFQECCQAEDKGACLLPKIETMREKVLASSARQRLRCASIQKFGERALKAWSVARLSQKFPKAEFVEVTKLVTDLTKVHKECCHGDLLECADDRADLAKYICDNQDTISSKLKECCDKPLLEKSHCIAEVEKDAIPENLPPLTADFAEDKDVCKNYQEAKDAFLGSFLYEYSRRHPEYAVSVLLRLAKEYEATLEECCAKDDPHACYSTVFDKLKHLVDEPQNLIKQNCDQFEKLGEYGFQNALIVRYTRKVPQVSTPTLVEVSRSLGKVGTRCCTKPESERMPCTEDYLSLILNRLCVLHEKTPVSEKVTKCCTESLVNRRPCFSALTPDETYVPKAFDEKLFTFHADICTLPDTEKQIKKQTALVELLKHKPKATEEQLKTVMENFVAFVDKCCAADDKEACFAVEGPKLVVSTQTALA
Sequence of Torsin-1A-interacting protein 1 (Homo sapiens) (Q5JTV8 whole entry, looked up): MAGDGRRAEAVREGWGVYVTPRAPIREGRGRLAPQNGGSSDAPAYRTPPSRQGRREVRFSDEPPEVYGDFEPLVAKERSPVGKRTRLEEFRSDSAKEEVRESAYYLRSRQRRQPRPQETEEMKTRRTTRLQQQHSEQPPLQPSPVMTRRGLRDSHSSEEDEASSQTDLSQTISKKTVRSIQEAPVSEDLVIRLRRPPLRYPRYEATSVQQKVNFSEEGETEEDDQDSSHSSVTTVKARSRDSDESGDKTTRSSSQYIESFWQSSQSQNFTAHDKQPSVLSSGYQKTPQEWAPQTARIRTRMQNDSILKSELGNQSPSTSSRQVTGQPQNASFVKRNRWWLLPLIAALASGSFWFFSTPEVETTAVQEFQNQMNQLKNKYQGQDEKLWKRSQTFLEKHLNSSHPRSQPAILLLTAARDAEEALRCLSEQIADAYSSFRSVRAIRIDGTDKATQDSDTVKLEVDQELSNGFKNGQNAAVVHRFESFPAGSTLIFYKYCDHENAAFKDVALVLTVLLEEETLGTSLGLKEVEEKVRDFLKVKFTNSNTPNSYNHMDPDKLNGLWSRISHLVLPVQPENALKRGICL

| Compound | composite z-score [1] | z-score [2] | composite z-score [3] | composite z-score [4] | composite z-score [5] | composite z-score [6] | composite z-score [7] | composite z-score [8] | composite z-score [9] | composite z-score [10] | composite z-score [11] | composite Z-score [12] | composite z-score [13] | composite z-score [14] | composite z-score [15] | composite z-score [16] | composite z-score [17] | composite z-score [18] | composite z-score [19] | composite z-score [20] |
| --- | --- | --- | --- | --- | --- | --- | --- | --- | --- | --- | --- | --- | --- | --- | --- | --- | --- | --- | --- | --- |
| COc1ccccc1CN1C(=O)c2ccccc2[C@](Cc2ccccc2I)(C(=O)NC2CC2)[C@@H]1c1ccc(CO)cc1 | 1.43 | -1.93 | 0.471 | 0.654 | -0.265 | 0.0704 | 0.242 | -0.354 | 1.69 | 1.38 | 0.0506 | 0.0161 (inactive) | -0.0208 | -0.0878 | 0.548 | 2.11 | 0.524 | 1.32 | 0.245 | 1.14 |
| COCCn1c(C(=O)N(C)C)cc2c1C[C@H]1CN(C(=O)c3ccccc3)[C@@](Cc3ccc(F)cc3)(C(=O)OC)[C@@H]21 | 1.3 | -0.285 | -0.0863 | 0.487 | 0.666 | 0.0559 | 0.385 | 0.873 | 0.153 | 0.305 | 0.985 | 0.916 (inactive) | 0.073 | 0.197 | 0.859 | 2.02 | -0.0593 | 0.459 | 0.194 | 0.787 |
| CC(C)N1C(=O)c2ccccc2[C@](C)(C(=O)NC2CC2)[C@@H]1c1ccc(CO)cc1 | 0.591 | -0.479 | 0.0197 | 0.391 | -0.34 | -0.096 | -0.138 | 0.214 | 0.507 | 0.931 | 0.375 | -0.116 (inactive) | -0.0557 | -0.171 | 0.665 | 1.41 | -0.141 | 0.424 | 0.172 | 0.699 |
| CCN(CC)c1ccc(N2CC=CC34O[C@@H]5/C=C\CCC(C)OC(=O)C5[C@H]3C(=O)N(CCCCCCO)[C@@H]4C2=O)cc1 (stereo not given in full) | -0.27 | -0.693 | -0.694 | -0.423 | -0.304 | -0.13 | -0.223 | -0.16 | 0.891 | -1.04 | 0.362 | 0.184 (inactive) | -0.204 | -0.224 | 0.548 | -0.039 | -0.458 | -0.264 | -0.143 | -0.285 |
| C=C(COC)/C(=C/C[C@H](OC(C)=O)c1ccccc1OCCO)c1cnc2ccccc2c1 | 1.29 | -1.57 | 0.425 | 0.177 | -0.173 | -0.0944 | 0.0756 | 0.226 | -0.0998 | 0.625 | 0.185 | 0.115 (inactive) | -0.0044 | -0.14 | 0.648 | 0.649 | -0.186 | 1.06 | 1 | 0.49 |

Reference: PubChem BioAssay
